Test results taken from the supplement of paper PMC10849652.
Of roughly 7,900 targets only a part is listed; those with a hit were picked by preference. About 0.6% of all pairs of compound and target were hits. Unmarked numbers belong to inactive results.

Legend:
Assay in all cases: log2 fold change, soluble protein after heating vs DMSO (PISA); higher = thermal stabilisation; K562 cells, 10 uM, 30 min; active = over 0.2 and 3.5 SD of the protein, either way, in both replicates (recomputed)
saracatinib = compound: CN1CCN(CCOc2cc(OC3CCOCC3)c3c(Nc4c(Cl)ccc5c4OCO5)ncnc3c2)CC1 [saracatinib]
Outline: (§1)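 K562 cells at 2×10^6 cells/mL were treated with 10 μM compound for 30 min. Aliquots were heated for 3 min across 48°C-58°C, pooled, and extracted in PBS with 0.5% NP-40 at 4°C; soluble protein was the supernatant after 21,000xg for 90 min. Soluble protein was quantified by TMTpro 16plex LC-MS/MS with channel sums equalised, and reported as log2 fold change in thermal stability against DMSO controls, with values from duplicates.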

sotrastaurin = compound: CN1CCN(c2nc(C3=C(c4c[nH]c5ccccc45)C(=O)NC3=O)c3ccccc3n2)CC1 [sotrastaurin]
Outline: as §1

alvocidib = compound: CN1CC[C@H](c2c(O)cc(O)c3c(=O)cc(-c4ccccc4Cl)oc23)[C@H](O)C1 [alvocidib]
Outline: as §1

Tubastatin A = compound: CN1CCc2c(c3ccccc3n2Cc2ccc(C(=O)NO)cc2)C1 [Tubastatin A]
Outline: as §1

[1] = compound: CNC(=O)C1=CC=CC=C1NC2=NC(=NC=C2Cl)NC3=C(C=C(C=C3)N4CCOCC4)OC
Outline: as §1

defactinib = compound: CNC(=O)c1ccc(Nc2ncc(C(F)(F)F)c(NCc3nccnc3N(C)S(C)(=O)=O)n2)cc1 [defactinib]
Outline: as §1

rucaparib = compound: CNCc1ccc(-c2[nH]c3cc(F)cc4c3c2CCNC4=O)cc1 [rucaparib]
Outline: as §1

[2] = compound: CNc1nc(-c2ccc3c(N)n[nH]c3c2)cc(N2C[C@@H](C(=O)NC3CCCCC3)CC[C@H]2C)n1
Outline: as §1

encorafenib = compound: COC(=O)N[C@@H](C)CNc1nccc(-c2cn(C(C)C)nc2-c2cc(Cl)cc(NS(C)(=O)=O)c2F)n1 [encorafenib]
Outline: as §1

[3] = compound: COC(=O)[C@H](CCSC)NC(=O)C1=C(C=C(C=C1)NC[C@H](CS)N)C2=CC=CC=C2
Outline: as §1

[4] = compound: COC1=CC=C(C=C1)CN2C=CC3=C2C=C(C=C3)C(=O)NO
Outline: as §1

filanesib = compound: CON(C)C(=O)N1N=C(c2cc(F)ccc2F)S[C@@]1(CCCN)c1ccccc1 [filanesib]
Outline: as §1

zotarolimus = compound: CO[C@H]1C[C@@H]2CC[C@@H](C)[C@@](O)(O2)C(=O)C(=O)N2CCCC[C@H]2C(=O)O[C@H]([C@H](C)C[C@@H]2CC[C@H](n3cnnn3)[C@H](OC)C2)CC(=O)[C@H](C)/C=C(\C)[C@@H](O)[C@@H](OC)C(=O)[C@H](C)C[C@H](C)/C=C/C=C/C=C/1C [zotarolimus]
Outline: as §1

idasanutlin = compound: COc1cc(C(=O)O)ccc1NC(=O)[C@@H]1N[C@@H](CC(C)(C)C)[C@](C#N)(c2ccc(Cl)cc2F)[C@H]1c1cccc(Cl)c1F [idasanutlin]
Outline: as §1

alisertib = compound: COc1cc(Nc2ncc3c(n2)-c2ccc(Cl)cc2C(c2c(F)cccc2OC)=NC3)ccc1C(=O)O [alisertib]
Outline: as §1

[5] = compound: COc1cc2nc(-c3cc(F)ccc3O)nc(N[C@@H]3CNC[C@H]3C(C)(C)O)c2cc1OC
Outline: as §1

gefitinib = compound: COc1cc2ncnc(Nc3ccc(F)c(Cl)c3)c2cc1OCCCN1CCOCC1 [gefitinib]
Outline: as §1

[6] = compound: COc1cccc2cc(-c3nc([C@H]4CC[C@H](C(=O)O)CC4)n4ncnc(N)c34)[nH]c12
Outline: as §1

lapatinib = compound: CS(=O)(=O)CCNCc1ccc(-c2ccc3ncnc(Nc4ccc(OCc5cccc(F)c5)c(Cl)c4)c3c2)o1 [lapatinib]
Outline: as §1

pictilisib = compound: CS(=O)(=O)N1CCN(Cc2cc3nc(-c4cccc5[nH]ncc45)nc(N4CCOCC4)c3s2)CC1 [pictilisib]
Outline: as §1

UniProt Q9BZD2, sequence (Q9BZD2 whole entry, looked up): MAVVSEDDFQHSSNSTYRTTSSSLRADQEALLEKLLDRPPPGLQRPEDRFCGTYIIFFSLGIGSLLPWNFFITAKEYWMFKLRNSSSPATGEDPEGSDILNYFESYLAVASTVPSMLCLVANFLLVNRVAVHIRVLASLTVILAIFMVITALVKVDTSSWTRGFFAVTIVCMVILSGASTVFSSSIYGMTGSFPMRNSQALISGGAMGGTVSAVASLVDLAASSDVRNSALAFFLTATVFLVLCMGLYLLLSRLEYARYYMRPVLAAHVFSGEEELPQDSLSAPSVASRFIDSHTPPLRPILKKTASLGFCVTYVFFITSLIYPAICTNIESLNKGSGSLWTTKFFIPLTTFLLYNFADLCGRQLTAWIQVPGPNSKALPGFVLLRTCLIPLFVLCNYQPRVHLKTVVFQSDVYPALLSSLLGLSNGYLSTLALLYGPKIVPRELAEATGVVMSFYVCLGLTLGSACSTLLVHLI
UniProt Q13428, sequence (Q13428 whole entry, looked up): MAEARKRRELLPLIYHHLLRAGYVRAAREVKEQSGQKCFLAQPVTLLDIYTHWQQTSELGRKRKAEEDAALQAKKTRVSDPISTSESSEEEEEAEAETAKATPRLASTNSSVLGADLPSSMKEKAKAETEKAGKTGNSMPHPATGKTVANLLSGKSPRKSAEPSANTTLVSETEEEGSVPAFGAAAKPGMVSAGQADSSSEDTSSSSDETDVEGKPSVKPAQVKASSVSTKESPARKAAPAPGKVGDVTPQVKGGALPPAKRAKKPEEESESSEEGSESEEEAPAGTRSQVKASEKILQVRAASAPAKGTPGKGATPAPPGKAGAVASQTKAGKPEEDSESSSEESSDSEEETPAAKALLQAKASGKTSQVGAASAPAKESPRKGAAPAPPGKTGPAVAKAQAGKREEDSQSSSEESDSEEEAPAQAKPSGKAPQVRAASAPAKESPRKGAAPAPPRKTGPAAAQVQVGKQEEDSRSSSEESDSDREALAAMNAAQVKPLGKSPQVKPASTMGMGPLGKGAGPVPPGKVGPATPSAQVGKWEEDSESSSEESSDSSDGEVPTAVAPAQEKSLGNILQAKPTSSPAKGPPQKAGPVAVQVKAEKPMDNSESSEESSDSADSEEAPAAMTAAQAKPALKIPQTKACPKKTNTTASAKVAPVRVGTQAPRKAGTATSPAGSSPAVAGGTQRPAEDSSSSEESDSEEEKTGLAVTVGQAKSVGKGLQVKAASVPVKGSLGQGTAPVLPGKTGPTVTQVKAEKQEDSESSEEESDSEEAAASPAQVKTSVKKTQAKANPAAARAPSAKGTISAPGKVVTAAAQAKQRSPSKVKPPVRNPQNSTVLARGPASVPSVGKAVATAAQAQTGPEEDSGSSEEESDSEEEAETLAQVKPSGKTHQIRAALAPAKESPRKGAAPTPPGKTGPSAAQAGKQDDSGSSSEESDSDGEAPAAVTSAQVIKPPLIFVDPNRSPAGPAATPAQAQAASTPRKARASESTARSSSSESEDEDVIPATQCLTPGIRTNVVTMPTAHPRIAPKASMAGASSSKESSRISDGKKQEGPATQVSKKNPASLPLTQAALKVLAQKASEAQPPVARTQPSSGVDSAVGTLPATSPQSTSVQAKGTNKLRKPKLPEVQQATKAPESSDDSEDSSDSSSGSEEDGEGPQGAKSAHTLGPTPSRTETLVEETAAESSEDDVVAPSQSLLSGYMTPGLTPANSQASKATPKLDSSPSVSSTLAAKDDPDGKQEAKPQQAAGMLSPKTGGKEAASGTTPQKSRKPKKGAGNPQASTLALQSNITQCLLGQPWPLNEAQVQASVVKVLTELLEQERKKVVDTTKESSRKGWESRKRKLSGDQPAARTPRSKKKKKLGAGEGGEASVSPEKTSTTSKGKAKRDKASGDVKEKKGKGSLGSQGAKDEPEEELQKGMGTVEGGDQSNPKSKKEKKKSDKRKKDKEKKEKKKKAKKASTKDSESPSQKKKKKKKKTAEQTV
UniProt P30626, sequence (P30626 whole entry, looked up): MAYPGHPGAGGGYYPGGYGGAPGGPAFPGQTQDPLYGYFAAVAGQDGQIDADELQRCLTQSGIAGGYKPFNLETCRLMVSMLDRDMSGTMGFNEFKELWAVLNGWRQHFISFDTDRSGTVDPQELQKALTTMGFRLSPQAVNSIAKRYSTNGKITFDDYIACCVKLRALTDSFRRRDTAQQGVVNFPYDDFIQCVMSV
UniProt P84103, sequence (P84103 whole entry, looked up): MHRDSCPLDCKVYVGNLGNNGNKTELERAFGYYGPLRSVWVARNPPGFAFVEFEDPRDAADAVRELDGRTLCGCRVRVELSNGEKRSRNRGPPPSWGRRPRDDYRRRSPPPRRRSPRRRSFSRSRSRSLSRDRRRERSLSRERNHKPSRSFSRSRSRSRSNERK
UniProt Q9UBP0, sequence (Q9UBP0 whole entry, looked up): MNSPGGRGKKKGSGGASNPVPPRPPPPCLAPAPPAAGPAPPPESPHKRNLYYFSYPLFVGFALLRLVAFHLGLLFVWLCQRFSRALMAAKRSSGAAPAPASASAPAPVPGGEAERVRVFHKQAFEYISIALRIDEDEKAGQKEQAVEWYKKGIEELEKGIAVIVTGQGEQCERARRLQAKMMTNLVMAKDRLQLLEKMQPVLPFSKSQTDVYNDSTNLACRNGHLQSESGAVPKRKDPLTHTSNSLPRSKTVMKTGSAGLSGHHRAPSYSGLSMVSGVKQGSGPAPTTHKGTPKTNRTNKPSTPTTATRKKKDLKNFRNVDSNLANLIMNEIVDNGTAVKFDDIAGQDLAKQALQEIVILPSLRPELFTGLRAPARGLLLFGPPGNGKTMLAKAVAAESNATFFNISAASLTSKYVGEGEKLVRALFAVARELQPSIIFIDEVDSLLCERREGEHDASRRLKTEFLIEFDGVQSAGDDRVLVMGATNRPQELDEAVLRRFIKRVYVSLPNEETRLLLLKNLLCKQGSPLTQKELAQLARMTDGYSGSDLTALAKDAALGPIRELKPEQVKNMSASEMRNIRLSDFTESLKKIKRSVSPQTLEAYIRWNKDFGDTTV
UniProt Q13043, sequence (Q13043 whole entry, looked up): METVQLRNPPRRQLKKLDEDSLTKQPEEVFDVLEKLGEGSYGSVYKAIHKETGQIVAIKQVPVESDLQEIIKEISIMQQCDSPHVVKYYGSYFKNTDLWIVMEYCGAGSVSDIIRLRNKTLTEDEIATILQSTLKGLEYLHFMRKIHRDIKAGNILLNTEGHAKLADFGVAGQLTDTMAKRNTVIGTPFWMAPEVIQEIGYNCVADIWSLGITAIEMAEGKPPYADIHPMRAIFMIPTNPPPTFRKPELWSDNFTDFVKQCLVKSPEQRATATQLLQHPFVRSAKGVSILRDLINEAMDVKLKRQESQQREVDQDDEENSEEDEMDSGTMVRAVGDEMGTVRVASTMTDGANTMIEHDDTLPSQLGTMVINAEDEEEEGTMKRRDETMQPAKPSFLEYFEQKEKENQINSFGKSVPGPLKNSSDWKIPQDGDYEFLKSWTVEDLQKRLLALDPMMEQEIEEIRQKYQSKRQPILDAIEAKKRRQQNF
UniProt Q99523, sequence (Q99523 whole entry, looked up): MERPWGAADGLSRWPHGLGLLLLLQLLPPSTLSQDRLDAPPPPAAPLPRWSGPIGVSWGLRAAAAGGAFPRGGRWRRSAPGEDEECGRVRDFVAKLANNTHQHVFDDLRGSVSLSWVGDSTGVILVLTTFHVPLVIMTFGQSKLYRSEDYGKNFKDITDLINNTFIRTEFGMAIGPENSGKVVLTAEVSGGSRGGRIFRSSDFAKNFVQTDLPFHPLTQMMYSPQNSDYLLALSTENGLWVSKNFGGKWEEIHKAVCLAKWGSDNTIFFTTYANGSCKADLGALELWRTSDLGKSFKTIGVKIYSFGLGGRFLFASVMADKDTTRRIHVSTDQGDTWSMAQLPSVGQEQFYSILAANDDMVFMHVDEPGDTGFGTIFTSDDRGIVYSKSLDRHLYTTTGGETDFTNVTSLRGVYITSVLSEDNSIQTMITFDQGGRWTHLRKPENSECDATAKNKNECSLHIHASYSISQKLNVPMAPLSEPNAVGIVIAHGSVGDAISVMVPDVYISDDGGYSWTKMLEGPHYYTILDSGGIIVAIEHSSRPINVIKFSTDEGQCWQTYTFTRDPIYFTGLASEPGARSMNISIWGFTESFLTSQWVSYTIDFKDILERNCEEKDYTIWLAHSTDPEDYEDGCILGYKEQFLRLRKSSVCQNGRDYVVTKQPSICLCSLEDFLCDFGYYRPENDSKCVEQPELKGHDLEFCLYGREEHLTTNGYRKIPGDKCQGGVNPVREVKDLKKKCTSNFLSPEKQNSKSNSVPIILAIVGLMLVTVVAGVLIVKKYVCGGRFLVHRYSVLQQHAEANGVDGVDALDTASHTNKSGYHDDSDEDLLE
UniProt Q92536, sequence (Q92536 whole entry, looked up): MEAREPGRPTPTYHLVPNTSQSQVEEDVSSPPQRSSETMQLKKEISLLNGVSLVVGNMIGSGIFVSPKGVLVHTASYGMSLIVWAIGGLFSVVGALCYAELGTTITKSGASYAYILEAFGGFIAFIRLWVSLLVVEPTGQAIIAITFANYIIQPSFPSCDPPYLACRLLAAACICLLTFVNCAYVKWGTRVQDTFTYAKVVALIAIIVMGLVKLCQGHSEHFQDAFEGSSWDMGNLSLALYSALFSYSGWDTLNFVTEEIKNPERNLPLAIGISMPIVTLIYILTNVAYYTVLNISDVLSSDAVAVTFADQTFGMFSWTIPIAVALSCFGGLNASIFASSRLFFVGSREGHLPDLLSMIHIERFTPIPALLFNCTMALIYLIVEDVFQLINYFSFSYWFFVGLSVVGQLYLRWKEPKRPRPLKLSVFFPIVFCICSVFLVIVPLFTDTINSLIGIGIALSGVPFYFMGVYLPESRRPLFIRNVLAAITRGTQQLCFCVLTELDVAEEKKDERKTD
UniProt P62072, sequence (P62072 whole entry, looked up): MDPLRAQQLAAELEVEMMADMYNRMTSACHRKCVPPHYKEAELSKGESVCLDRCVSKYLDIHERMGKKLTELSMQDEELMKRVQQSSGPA

Row | Target | log2 fold change (saracatinib) | log2 fold change (sotrastaurin) | log2 fold change (alvocidib) | log2 fold change (Tubastatin A) | log2 fold change [1] | log2 fold change (defactinib) | log2 fold change (rucaparib) | log2 fold change [2] | log2 fold change (encorafenib) | log2 fold change [3] | log2 fold change [4] | log2 fold change (filanesib) | log2 fold change (zotarolimus) | log2 fold change (idasanutlin) | log2 fold change (alisertib) | log2 fold change [5] | log2 fold change (gefitinib) | log2 fold change [6] | log2 fold change (lapatinib) | log2 fold change (pictilisib)
1 | STK4 (UniProt Q13043) | 0.006 | 0.029 | -0.01 | 0.039 | 0.01 | -0.002 | -0.008 | 0.012 | 0.077 | -0.003 | -0.031 | -0.034 | -0.025 | 0.01 | -0.047 | 0.099 | -0.007 | 0.015 | -0.036 | 0.02
2 | SMPD4 isoform 4 (UniProt Q9NXE4) | 0.154 | -0.082 | -0.174 | 0.007 | -0.041 | -0.056 | 0.043 | -0.071 | -0.081 | 0 | 0.051 | -0.223 | 0.011 | -0.049 | 0.145 | -0.109 | 0.02 | -0.043 | -0.013 | -0.034
3 | TCOF1 isoform 4 (UniProt Q13428) | 0.016 | -0.064 | 0.012 | 0.013 | -0.006 | -0.033 | 0.02 | -0.038 | 0.002 | 0.026 | 0.002 | 0.028 | -0.011 | 0.092 | -0.061 | -0.051 | -0.01 | -0.002 | 0.017 | 0.028
4 | SLC29A3 (UniProt Q9BZD2) | 0.089 | 0.056 | 0.045 | 0.092 | 0.105 | 0.013 | -0.083 | -0.018 | -0.05 | 0.055 | 0.009 | -0.258 | -0.015 | -0.113 | 0 | -0.08 | -0.08 | 0.019 | -0.118 | 
5 | SRP72 (UniProt O76094) | -0.102 | -0.181 | 0.069 | 0.119 | 0.04 | -0.035 | 0.184 | 0.055 | 0.155 | -0.134 | 0.003 | 0.075 | 0.048 | -0.045 | -0.131 | 0.023 | 0.007 | -0.235 | -0.043 | 0
6 | SMC5 (UniProt Q8IY18) | -0.005 | -0.075 | 0 | -0.034 | 0.056 | -0.05 | 0.015 | -0.046 | -0.045 | -0.014 | -0.055 | 0.009 | -0.032 | -0.081 | 0.047 | 0.009 | 0.034 | 0.028 | 0.018 | 0.024
7 | SRI (UniProt P30626) | -0.034 | -0.017 | -0.062 | 0.039 | 0.034 | -0.108 | -0.012 | -0.021 | -0.03 | -0.022 | -0.015 | 0.053 | 0.133 | -0.031 | -0.035 | -0.109 | 0.01 | 0.023 | 0.008 | -0.04
8 | SPAST (UniProt Q9UBP0) | -0.016 | -0.015 | -0.203 | 0.003 | -0.01 | -0.056 | 0.073 | 0.115 | 0.038 | -0.037 | 0.03 | -0.028 | -0.006 | -0.038 | -0.1 | 0.096 | -0.019 | -0.042 | -0.019 | -0.041
9 | SLC7A6 (UniProt Q92536) | 0.018 | 0.022 | -0.096 | 0 | -0.16 | -0.056 | -0.034 | 0.027 | 0.002 | -0.047 | -0.236 (active) | 0.009 | -0.001 | -0.02 | -0.069 | 0.028 | 0.073 | 0.048 | 0.033 | 0.048
10 | SORT1 (UniProt Q99523) | 0.038 | 0.017 | 0.012 | -0.011 | 0.017 | -0.033 | 0 | -0.027 | -0.017 | 0.014 | 0.058 | -0.066 | 0.002 | 0.008 | -0.016 | -0.032 | 0.028 | 0.056 | 0.022 | 0.003
11 | STAT6 (UniProt P42226) | 0.087 | 0.115 | -0.153 | 0.101 | 0.029 | -0.121 | 0.076 | 0.201 | 0.189 | -0.168 | 0.019 | 0.091 | 0.055 | 0.102 | 0.094 | 0.002 | 0.014 | 0.155 | -0.016 | -0.13
12 | TIMM10 (UniProt P62072) | -0.058 | 0.018 | 0.08 | -0.027 | -0.015 | -0.073 | -0.062 | 0.039 | -0.013 | 0.002 | -0.043 | -0.038 | -0.023 | -0.019 | 0.01 | -0.12 | 0.015 | 0.03 | -0.026 | 0.008
13 | SLC25A39 (UniProt Q9BZJ4) | 0.107 | -0.076 | 0.134 | -0.18 | -0.118 | -0.044 | -0.01 | 0.015 | 0.005 | 0.041 | -0.069 | -0.255 | 0.073 | -0.115 | 0.123 | -0.49 | -0.344 | 0.224 | -0.044 | -0.072
14 | SRSF3 (UniProt P84103) | 0.019 | 0.079 | 0.265 | -0.026 | -0.053 | 0.235 | 0.257 | -0.022 | 0.023 | 0.032 | -0.226 | 0.193 | -0.054 | 0.217 | -0.101 | -0.011 | -0.026 | -0.009 | -0.006 | -0.018
15 | TGFBR1 isoform 2 (UniProt P36897) | 0.371 (active) | 0.026 | -0.009 | 0.023 | -0.045 | 0.039 | 0.096 | 0.041 | 0.041 | -0.055 | 0.004 | -0.001 | -0.217 | -0.007 | -0.05 | 0.06 | -0.029 | -0.041 | 0.063 | -0.073
16 | TJP1 (UniProt Q07157) | -0.049 | -0.064 | -0.114 | 0.045 | -0.099 | -0.16 | 0.018 | 0.003 | 0.029 | -0.056 | 0.02 | 0.035 | 0.03 | 0.001 | -0.059 | 0.005 | 0.038 | 0.055 | -0.006 | 0.017
